SARS PLP yeast = qHTS of Yeast-based Assay for SARS-CoV PLP; AID 485353, 2010; hit rate 0.19% among 330,000; S. cerevisiae expressing SARS-CoV PLpro, growth rescue; Potency, µM (titrated, usually from 32.9 µM), inactives show top-dose activity, positive = growth rescue, usual class: activators; calls by dose curve; also: 0% is about no effect; nearly all actives have a fitted effect of over 55% in size
RE007 growth inh = qHTS Assay for Inhibitors of the HIV-1 protein Vpr; S. pombe RE007 Vpr strain, BacTiter-Glo ATP luminescence, 24 h; Potency, µM (series often up to 92.2 µM), without a hit: at the top dose activity change, negative = less growth, hits mostly inhibitors; hit rate 0.21% among 360,000; AID 651644, 2012; active = well fitted falling curve with a large enough effect; inconclusive = small, poorly fitted or top-dose-only effect; inactive = no such curve, though single readings can be large or run the other way; also: % is scaled to controls: 0 for no effect and ±100 for the full control effect; nearly all actives have a fitted effect of over 50% in size
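Fission yeast RE007 carrying one integrated HIV-1 vpr copy, seeded at OD 0.01 in PMG+AL medium with 23 nL pinned compound. Grown 24 h at 30 degrees; viability read by BacTiter-Glo luminescence after 5 min.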
Sm TGR block = qHTS Assay for the Inhibitors of Schistosoma Mansoni Peroxiredoxins. Schistosoma mansoni thioredoxin glutathione reductase (TGR), Q962Y6. Potency, µM (titrated, usually from 114 µM), without a hit: top-dose activity change, negative = inhibition, most hits filed as inhibitors. purified TGR, DTNB reduction, TNB absorbance 405 nm. AID 485364, 2010. hit rate 3% among 360,000; also: % is scaled to controls: 0 for no effect and ±100 for the full control effect; nearly all actives have a fitted effect of over 60% in size
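Kinetic colorimetric format: TGR-catalysed, NADPH-driven DTNB reduction monitored via TNB absorbance. Enzyme dispensed at 20 nM; compound exposure 15 min at room temperature before reaction start.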
TbPYK inhibitor = qHTS of Trypanosoma Brucei Inhibitors. pyruvate kinase (Trypanosoma brucei), Q57TT1. TbPYK enzyme, Kinase-Glo Plus ATP luminescence, 45 min. Potency, µM (titrated, usually from 76.8 µM), for inactives: top-dose activity, negative = inhibition, actives largely listed as inhibitors. hit rate 0.12% among 410,000; also: % is scaled to controls: 0 for no effect and ±100 for the full control effect; nearly all actives have a fitted effect of over 50% in size
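ADP (130 uM final) triggers the TbPYK reaction after compound addition; incubation is 45 min at room temperature. Kinase-Glo Plus is then added and luminescence imaged. Normalized data are fitted to concentration-effect curves.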
NS1 inh = qHTS Assay for Inhibitors of Influenza NS1 Protein Function | Potency, µM (top dose mostly 46.1 µM), for the others: at the highest dose activity, positive = more growth | hit rate 0.4% among 270,000 | AID 2326, 2010; calls by dose curve; also: actives are rising curves; nearly all actives have a fitted effect of over 50% in size
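A cell-based growth assay was used: compounds that relieve NS1-induced slow growth of budding yeast raise OD600. Assay medium was yeast nitrogen base with ammonium sulphate and -URA supplement, pH 6.0, with 2% galactose.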
LmPK inhibitor = qHTS Assay for Inhibitors of Leishmania Mexicana Pyruvate Kinase (LmPK) | Q27686 | purified LmPK, Kinase-Glo ATP luminescence, 1 h | Potency, µM (titrated, usually from 57.5 µM), for inactives: at the top dose activity change, negative = inhibition, actives largely listed as inhibitors | hit rate 0.37% among 290,000 | AID 1721, 2009; also: % is scaled to controls: 0 for no effect and ±100 for the full control effect
Target sequence (Q27686 whole entry, looked up): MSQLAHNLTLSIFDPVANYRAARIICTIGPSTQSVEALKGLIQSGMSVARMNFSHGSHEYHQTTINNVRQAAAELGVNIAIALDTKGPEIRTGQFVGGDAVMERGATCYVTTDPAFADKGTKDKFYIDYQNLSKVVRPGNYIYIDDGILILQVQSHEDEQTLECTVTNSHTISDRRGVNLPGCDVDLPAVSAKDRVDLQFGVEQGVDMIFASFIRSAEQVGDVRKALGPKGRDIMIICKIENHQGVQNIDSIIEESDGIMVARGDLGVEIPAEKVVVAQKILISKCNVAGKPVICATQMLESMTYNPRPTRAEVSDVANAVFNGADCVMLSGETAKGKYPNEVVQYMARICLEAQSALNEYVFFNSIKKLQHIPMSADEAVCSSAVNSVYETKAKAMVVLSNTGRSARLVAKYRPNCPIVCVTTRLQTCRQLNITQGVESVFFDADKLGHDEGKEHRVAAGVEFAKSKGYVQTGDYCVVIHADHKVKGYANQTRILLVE
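Kinase-Glo luminescence read after 1 h RT reaction of 0.1 nM LmPK with 0.5 mM PEP and 0.1 mM ADP. Activity scaled between uninhibited and enzyme-free controls.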
The depositor's hits bear a star; ? = inconclusive; nt = no result given; [ ] = remark or other dose. This is a sample that favours compounds with a hit; in the whole collection about 3.3% have one here. Unless noted, calls follow the shape of the dose curve; as a rule, active = well fitted curve in the direction sought with a large enough effect; inconclusive = small, poorly fitted or top-dose-only effect, or another doubt; inactive = no such curve, though single readings can be large; an effect the other way counts as inactive or inconclusive. Potency is read from the fitted curve at half-maximal effect.

SMILES	SARS PLP yeast	RE007 growth inh	Sm TGR block	TbPYK inhibitor	NS1 inh	LmPK inhibitor
COc1ccc(N)cc1-n1c(C)ccc1C	-1.3%	-3.8%	15.8µM*	-22.3%	10.4%	-8.5%
CCCCCCCCCCCCCCCC(=O)OC[C@@H](COP(=O)([O-])OCC[N+](C)(C)C)OC(=O)CCCCCCCCCCCCCCC	nt	nt	nt	-10.0%	nt	nt
CC1CN(C(=O)N2CCC(C(=O)NCCCc3ccccc3)CC2)c2cc(Cl)ccc2O1 (stereo not drawn)	nt	nt	-10.9%	-0.3%	nt	nt
Cc1ccccc1CNC(=O)CCCC(=O)n1nc(C)c2ccccc21	-8.1%	-4.2%	-25.8%	-2.0%	-29.2%	3.7%
CC1(CC(=O)O)O[C@H]2CCCCC[C@H]2O1 (stereo partly drawn) (tested in a mixture with another compound)	nt	nt	nt	nt	0.3%	nt
NNC(=O)c1nc[nH]c1C(=O)Nc1ccccn1	14.1µM*	5.1%	10.4%	0.2%	6.6%	-0.4%
O=C(NC1CCCCC1)C(c1ccncc1)N(Cc1ccc(F)cc1)C(=O)c1ccccn1 (stereo not drawn)	?	-2.7%	-35.6%	-3.1%	4.9%	1.3%
Cc1cccc(-c2nc(SCC(=O)Nc3cccc(C(F)(F)F)c3)n3[nH]c(=O)cc3n2)c1	nt	nt	13.1%	-0.1%	nt	nt
O=C(NC(=S)Nc1cccc([N+](=O)[O-])c1)c1ccco1	16.8%	-4.2%	0.7%	-4.6%	12.9%	-0.5%
COc1ccc(NS(=O)(=O)c2ccc3[nH]c4c(c3c2)CCCCC4)cc1	nt	nt	-0.4%	2.7%	nt	nt
CCOC(=O)N1CCC(NS(=O)(=O)c2ccccc2)CC1	0.1%	3.0%	44.7µM*	0.8%	3.0%	4.1%
CCOC(=O)N1CCN(C(=O)CCl)CC1	-0.9%	24.8%	39.8µM*	-0.6%	0.9%	1.9%
COc1ccc(-c2nc(CS(=O)(=O)CC(=O)NC3CCCCCC3)c(C)o2)cc1	-2.2%	4.4%	?	-9.9%	-0.3%	-0.5%
Oc1c(Cl)cc(Cl)c2c1NCCC2	-0.6%	?	1µM*	-17.4%	-50.5%	-0.8%
CCCCn1c(SCC(=O)Nc2cc(C)on2)nnc1-c1cccs1	1.8%	28.3%	5.0%	1.1%	0.1%	0.7%
CCN=C1NN=C(c2c[nH]c3ccccc23)CS1	0.8%	1.5%	4.1%	?	-2.5%	-8.3%
CCOC(=O)c1cnn2c(C(F)(F)F)cc(-c3ccccc3)nc12	17.7%	16.4%	2.4%	-4.3%	13.9%	1.9%
COc1ccc2c(C(=O)CN(C)C3CCCCC3)c[nH]c2c1	-1.2%	-1.6%	35.5µM*	-17.8%	3.1%	3.3%
COc1ccc(-n2cc(CNCCCN3CCCC3=O)c(-c3ccccc3Cl)n2)cc1	-3.1%	-4.7%	44.7µM*	-8.7%	-0.7%	1.9%
CC(=O)O[C@@H]1C(=O)O[C@H]2[C@@H]1OC(=O)[C@@H]2OC(C)=O	nt	nt	nt	1.2%	nt	nt
COC(=O)COc1c(/C=C\c2nc(O)c([N+](=O)[O-])c(=O)[nH]2)cccc1OC	4.6%	-7.6%	?	0.2%	-0.5%	-3.1%
O=C1CC(CC(=O)N/N=C/c2ccccc2[N+](=O)[O-])=NN1	23.7%	-1.7%	0.0%	-3.2%	6.31µM*	1.7%
COc1ccccc1NC(=O)CSc1nnc(-c2ccccn2)n1Cc1ccco1	11.5%	-10.8%	39.8µM*	0.0%	-10.0%	0.7%
COc1cc(CN2CCCCC2)cc2cc(C(=O)O)c(=O)oc12	nt	nt	nt	nt	-7.9%	nt
O=C1S/C(=C\C=C\c2ccco2)C(=O)N1c1ccc(O)cc1	-54.3%	-8.6%	?	-16.8%	11.0%	7.0%
SMILES	SARS PLP yeast	RE007 growth inh	Sm TGR block	TbPYK inhibitor	NS1 inh	LmPK inhibitor
O=C(N/N=C/c1ccc([N+](=O)[O-])o1)c1ccc(NS(=O)(=O)c2cccs2)cc1	-1.6%	6.0%	35.5µM*	-6.4%	4.7%	4.8%
Cc1cccc(N2CCN(C(=O)CCS(=O)(=O)c3ccc4c(c3)CC(=O)N4C)CC2C)c1 (stereo not drawn)	nt	nt	12.6µM*	4.6%	nt	nt
O=C1NC2(CCC3(CC2)OCCO3)NN1c1ccccc1	-1.4%	186.1%	-8.0%	-4.4%	nt	-7.7%
COCCCNc1ncnc2c1sc1nc(-c3ccco3)c3c(c12)CC(C)(C)OC3	-0.3%	-4.7%	15.8µM*	-7.4%	5.3%	4.7%
Cc1oc(C)c2c(=O)cc(-c3ccc4c(c3)OCO4)cc(OC(=O)c3ccccc3Br)c12	nt	nt	44.7µM*	3.7%	nt	nt
COc1cc(-n2c(N)c(C(=O)NCc3ccco3)c3nc4ccccc4nc32)cc(OC)c1OC	16.3%	0.1%	25.1µM*	-11.1%	16.1%	2.5%
Cc1cc(NS(=O)(=O)c2ccc(NC(=S)NC(=O)c3cccc(S(=O)(=O)N(C)C)c3)cc2)no1	-4.5%	-10.4%	35.5µM*	-8.3%	-4.7%	-3.3%
CN(NC(=O)/C=C/C(=O)O)c1ncc(C(F)(F)F)cc1Cl	-9.3%	-24.3%	20µM*	8.3%	nt	4.8%
O=C(c1ccc2c3n(nc2c1)-c1ccccc1CO3)N1CCCCC1	-15.9%	?	-1.8%	?	-12.2%	6.31µM*
COc1ccc(CCNC(=O)c2cnc3sc(N4CCOCC4)nn3c2=O)cc1	nt	nt	-0.4%	-0.4%	nt	nt
CN(C1CCCCC1)S(=O)(=O)c1ccc(F)c(C(=O)Nc2ccc(C(F)(F)F)cc2)c1	nt	nt	11.0%	0.7%	nt	nt
Cc1csc2ncc(C(=O)NCc3ccco3)c(=O)n12	-1.4%	-12.0%	44.7µM*	-1.7%	0.7%	1.7%
CC(=O)N1CCCc2cc(S(=O)(=O)N(C)CC(=O)Nc3cccc(C)c3C)ccc21	nt	nt	-1.1%	0.3%	nt	nt
CCOc1ccc(NC(=O)c2oc3ccccc3c2NC(=O)c2ccc(OC)cc2OC)cc1	nt	nt	1.7%	-0.9%	nt	nt
CC1CCC/C(=C\c2ccc(O)cc2)C1=O (stereo not drawn)	nt	?	nt	2.4%	nt	nt
COC(=O)/C=c1\sc2ncnn2c1=O	-4.8%	-18.3%	1.41µM*	?	-6.9%	-1.8%
COC/C=C/C1=CC2=CC(=O)C(C)(OC(=O)c3cnc4ccccc4n3)C(=O)C2=CN1Cc1ccc2c(c1)OCO2 (stereo not drawn)	nt	nt	nt	nt	nt	-2.0%[11.5 µM]
O=C(CSc1nc(-c2ccccc2)cc(C(F)(F)F)n1)NCc1ccco1	-6.4%	7.7%	22.4%	-8.8%	1.3%	4.0%
